Assay outcomes: PubChem, National Center for Advancing Translational Sciences (NCATS)
Rows were chosen to be rich in hits. Some 21% of all compounds tested hit in one or more screens of this group.
HCMV antiviral = inhibitors of human cytomegalovirus; HFF cells, HCMV-luciferase reporter, 72 h; stronger effect = lower value; AID 1259415; activity change, negative = inhibition, % at 57.5 µM; 410,000 compounds, 4.5% hits; in the data active = activity change below about -60%; inconclusive = no clear call, values can overlap the other calls; inactive = above about -39%
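Screen run at 2 compound doses on HFFs infected with reporter HCMV, MOI 1 PFU/cell. Luciferase activity from cell lysates at 72 h post infection gave inhibition relative to buffer-only and Salinomycin wells.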
HCV inh = HCV inhibition; Huh7.5.1 HCVcc-Cre infection, luciferase reporter, 44 h; Potency, µM (titrated, usually from 41.8 µM), hits mostly inhibitors; 340,000 compounds, 3.4% hits; AID 651820
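Cells seeded at 1,000/well and cultured 4 h, then compounds added followed by HCVcc-Cre virus (~0.5 moi). After 44 h further culture, luciferase substrate was added, plates held 15 min at room temperature, and luminescence read for 15 sec.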
Pf growth 96h = P. falciparum growth inhibition at 96 hour, primary screen for plastid delayed-death inhibitors; P. falciparum luciferase reporter growth, 96 h; Potency, µM (titrated, usually from 28.7 µM), most hits filed as inhibitors; 320,000 compounds, 6.9% hits
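Two-generation exposure (96 h) targets delayed-death phenotype. Reporter parasites carrying integrated firefly luciferase, in red cells at 2% hematocrit and 0.05% parasitemia final, kept at 37 C, 5% CO2; luminescence loss indicates inhibition.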
Shiga toxin inh = Shiga toxin inhibition. Vero cells, Shiga toxin protein synthesis inhibition reporter. inhibition, % at 38.7 µM. 290,000 compounds, 9.2% hits. AID 2315; in the data active = inhibition mostly above about 28%, no sharp cut-off; inactive = mostly below about 43%
Pf growth 48h = inhibits P. falciparum growth in the first generation, 48 h; 310,000 compounds, 5.9% hits; P. falciparum luciferase growth in erythrocytes, 48 h; AID 504832; Potency, µM (top dose mostly 28.7 µM), hits mostly inhibitors
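Read-out is firefly luciferase luminescence from an integrated reporter in P. falciparum, so falling signal marks reduced parasite growth. Infected erythrocytes were at 2% hematocrit and 0.1% parasitemia (final) in Albumax-supplemented RPMI 1640.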
CHX counter = counter-screen for Shiga toxin inhibitors: cycloheximide protein synthesis inhibition. cell reporter, cycloheximide protein synthesis inhibition counterscreen. max response, %. 300,000 compounds, 12% hits; in the data active = max response mostly above about 13%, no sharp cut-off; inactive = mostly below about 14%; also: read at 38.3 µM for the half of the compounds with a filed dose
Hits are given with their value; - = inactive; ? = inconclusive; . = not tested or not shown. Unless noted, calls follow the shape of the dose curve; as a rule, active = well fitted inhibition curve with a large enough effect; inconclusive = small, poorly fitted or top-dose-only effect, or another doubt; inactive = no such curve, though single readings can be large or run the other way.

SMILES	HCMV antiviral	HCV inh	Pf growth 96h	Shiga toxin inh	Pf growth 48h	CHX counter
Oc1c(Br)cc(Br)cc1/C=N/NC(=S)N[C@H]1CC2C=CC1C2 (stereo partly drawn)	?	-	?	-	?	-
CCCc1cc(=O)[nH]c2nnc(SCC)n12	-	.	.	.	.	.
c1ccc(OCc2nc3ccccc3[nH]2)cc1	-	?	-	75	-	49
CCc1ccc(-n2c(SC(CC)C(=O)N(CC)CC)nc3n[nH]c(C)c3c2=N)cc1 (stereo not drawn)	-83.6	.	.	.	.	.
CCOc1ccc(-c2cc(C(=O)NN=C3CCN(C)CC3)[nH]n2)cc1	-	-	-	60	-	25
COc1ccc(S(=O)(=O)c2cn(Cc3ccccc3)c3cc(N4CCCC4)c(F)cc3c2=O)cc1	-	.	.	.	.	.
CC1=CC(=C(C#N)C#N)C=C(C)N1Cc1ccccc1	-	-	4.7µM	-	?	-
COc1cc(C(=O)NCCC(=O)NCc2c(F)cc(F)cc2F)cc(OC)c1OC	-	-	?	-	-	-
N#C/C(=C/c1ccccc1Cl)c1nc(-c2cc3ccccc3oc2=O)cs1	-	.	.	.	.	.
Cc1ccc(S(=O)(=O)N2CCCCC2)cc1C(=O)N(C)CCOc1ccccc1	-	-	-	-	-	-
O=C(O)c1ccc(OC2CSC2)cc1	-	?	-	-	-	-
COc1cc(C2OC(=O)c3c2ccc(OC)c3OC)ccc1O (stereo not drawn)	.	.	-	.	7.4µM	.
O=C(Cn1cc(C(=O)c2ccncc2)c(=O)c2cc(F)ccc21)Nc1ccc(Cl)cc1	-	.	.	.	.	.
Cc1ccc(/C=C2/NC(=O)N(c3ccccc3)C2=O)o1	?	-	-	90.1	-	31.8
COc1ccccc1NC(=O)C(C)N1C(=O)c2ccccc2C1=O (stereo not drawn)	-	-	-	-	?	-
COc1cccc(/C=C2\SC(=O)N(CC(=O)NCCCn3ccnc3)C2=O)c1	-	-	-	28.9	-	-
CCOC(=O)c1c(-c2ccccc2)oc2ccc(NS(=O)(=O)c3cc(C)c(C)cc3C)cc12	-	.	.	.	.	.
O=C(Nc1ccc2c(c1)OCCO2)C1CCN(C(=O)c2ccccc2)CC1	-	-	?	105.7	-	20.5
CC(C)(C)c1ccc(-c2noc(CCC(N)=O)n2)cc1	?	-	.	72	-	35
CC(/C=N/NC(=O)c1cc(-c2ccc(C)s2)[nH]n1)=C\c1ccccc1	-	5.6µM	?	-	-	-
Cn1cccc1Cc1nnc(SCC(=O)N2CCc3ccccc32)n1CCc1ccccc1	-	-	?	-	13µM	-
CC1CCCN(C(=O)CSCC(=O)Nc2nc(-c3cccs3)cs2)C1 (stereo not drawn)	-	-	?	-	.	-
CCC(=O)Nc1nnc(S(=O)(=O)N(CC)c2ccc(Cl)cc2)s1	-67.3	-	-	-	-	-
CC(C)c1ccc(NC2CCCN(C(=O)c3cccc4nccnc34)C2)cc1 (stereo not drawn)	-	-	4.7µM	-	-	-
COc1cccc(CC(CC(=O)O)C(=O)Nc2cc(C)ccc2C)c1 (stereo not drawn)	-	-	-	-	-	-
SMILES	HCMV antiviral	HCV inh	Pf growth 96h	Shiga toxin inh	Pf growth 48h	CHX counter
O=C(Nc1cc(S(=O)(=O)N2CCOCC2)ccc1OCC(F)(F)F)C1=COCCO1	-	?	?	.	?	.
CN(C)c1ccc(C=NNc2ccccn2)c(Cl)c1	-	-	.	.	.	.
Cc1cc(CN2CCN(CCC#N)CC2)c(O)c(C2(C)CCCCC2)c1	-	-	-	-	9.3µM	-
Oc1ccc(N=Cc2ccc(O)c(O)c2)cc1	.	-	-	-	?	-
Cc1ccc(C)c(S(=O)(=O)N2[C@@H]3CC[C@@H](C3)[C@H]2c2nc3c(OCC4CCOCC4)cccc3[nH]2)c1	-	.	.	.	.	.
O=C(NCC1CCCO1)c1cc2c([nH]c3ccccc32)c(-c2cccc(Cl)c2)n1 (stereo not drawn)	.	1.3µM	5.9µM	-	?	-
Cc1ccc(NC(=O)c2cc([N+](=O)[O-])ccc2NCc2cccnc2)cc1	-	?	?	-	13.1µM	-
CCOC(=O)c1cc2c(=O)n3ccccc3nc2n(CCCOC)c1=NC(=O)c1cc2ccccc2o1	-	.	.	.	.	.
COc1ccc(CCNC2=C(Cl)C(=O)N(CCc3ccc(OC)c(OC)c3)C2=O)cc1OC	-	2.51µM	?	-	.	-
Oc1ccc2c(c1)CCCC1(CCCO1)O2 (stereo not drawn)	-	.	.	.	.	.
Cc1cc(N/N=C/c2ccccc2[N+](=O)[O-])nc(-n2nc(C)cc2C)n1	-99	2.5µM	0.66µM	-	0.93µM	-
COc1ccccc1CNCCSc1nnnn1C	-	.	.	.	.	.
Cc1cnc(CNC(=O)c2ccc3oc(Cc4ccccc4)nc3c2)[nH]1	-	-	-	-	-	-
COc1ccc(OC)c(NC(=O)C(C)n2c(=O)cc(C)c3c(C)nn(-c4ccccc4)c32)c1 (stereo not drawn)	-	.	.	.	.	.
CCOC(=O)/C(=C/c1ccc(OC(=O)c2ccncc2)cc1)C(C)=O	-	-	-	-	-	-
COc1cccc(NC(=O)CCc2nc(-c3cccs3)no2)c1	-	-	?	-	?	-
CCc1ccc(CNC(=O)c2cc3ccccn3n2)cc1	-	.	.	.	.	.
CC1Oc2ccccc2OC1C(=O)Nc1ccccn1 (stereo not drawn)	-	-	-	-	5.9µM	-
O=Cc1cscc1[B-](F)(F)F	-	.	.	.	.	.
CN(N=Nc1cccc([N+](=O)[O-])c1)c1ccccc1	-	-	-	88	-	57
c1ccc(Oc2ccc(-c3ccn[nH]3)cc2)cc1	-	-	-	69.0	-	36.6
Cc1ccc(S(=O)(=O)NCCc2nnc3ccc(SCc4ccccc4F)nn23)cc1	-	.	.	.	.	.
CC(C(=O)NC1CCCC1)N(Cc1ccco1)C(=O)c1snc(C(=O)NC2CCCC2)c1N (stereo not drawn)	-	-	.	-	13.1µM	-
CCOc1ccccc1NC(=O)Nc1ccc2nc(N3CCN(C)CC3)cc(C)c2c1	-106	.	.	.	.	.
Cc1cccc(/C=C2/Sc3ccc(C(=O)N4CCOCC4)cc3NC2=O)c1	-75.1	-	-	-	?	-
SMILES	HCMV antiviral	HCV inh	Pf growth 96h	Shiga toxin inh	Pf growth 48h	CHX counter
CCN(CC)CCCNC(=O)CSc1nc(-c2cccs2)cc(C(F)(F)F)n1	?	?	?	-	-	-
CC(C)n1c(SCC(=O)c2ccc(F)cc2)nc2c(sc3ccccc32)c1=O	-	.	.	.	.	.
CCOC(=O)c1cc2c(=O)c3cc(C)ccc3oc2nc1C	.	-	-	52	-	40
Cc1ccc(NC(=O)C(c2ccccc2)N2CCN(CC(=O)NC3CC3)CC2)cc1Cl (stereo not drawn)	-	-	?	.	5.22µM	.
CCCS(=O)(=O)NCCc1sc2nc(-c3ccc(Cl)cc3)nn2c1C	-66.1	.	.	.	.	.
Cc1cc(SCC(=O)OCC(=O)NCC2CCCO2)c(C)cc1Br (stereo not drawn)	-	-	-	-	-	-
